Consider seven molecules from paper PMC7826789 (International Journal of Molecular Sciences, 2021).
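Also: KINOMEscan scanMAX binding as percent activity remaining versus control; lower means stronger binding.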

This experiment deals with MYLK. To be noted: Compound Concentration (nM):1000.
In the case of `Cl.O=C(O[C@H]1CN[C@H](C#Cc2cc3ncnc(Nc4ccc5c(cnn5Cc5ccccc5)c4)c3s2)C1)N1CCOCC1` [GSK200398A], the “Percent Control” value came out at 100%.

With `COc1cc(C)c(N(C)C(=O)CN(C)C)cc1Nc1nc(Nc2cccc(F)c2C(N)=O)c2cc[nH]c2n1` [GSK2219385], the “Percent Control” value is on record as 10%.

For the molecule `Nc1ncnc2occ(-c3ccc(NC(=O)Nc4cc(C(F)(F)F)ccc4F)cc3)c12` [GW770249X], the “Percent Control” value is 100%.

With `COc1cc(/C=N/Nc2ncnc3[nH]ncc23)ccc1O` [GW578748X], the “Percent Control” value worked out at 68%.

For `C[C@@H](Oc1cc(-n2cnc3ccc(OC4CCN(C)CC4)cc32)sc1C(N)=O)c1ccccc1Cl` [GSK579289A], the “Percent Control” value was found to be 81%.

On to `COc1ccc2c(-c3ccnc(Nc4cccc(OC(F)(F)F)c4)n3)cnn2n1` [GW810372X], for which the “Percent Control” value turned out to be 100%.

For the molecule `CN(C)c1cc2c(Nc3ccc4c(cnn4Cc4ccccc4)c3)ncnc2cn1` [GW282974X], the “Percent Control” value came out at 100%.
